# Cycloheximide cs – Cycloheximide Counterscreen for Small Molecule Inhibitors of Shiga Toxin. cell reporter, cycloheximide protein synthesis inhibition counterscreen. max response, %. hit rate 12% among 300,000; in the data active means max response mostly above about 13%, no sharp cut-off; inactive means mostly below about 14%; further: read at 38.3 µM for the half of the compounds with a filed dose
# NS1 function inh – qHTS Assay for Inhibitors of Influenza NS1 Protein Function; Potency, µM (titrated, usually from 46.1 µM); hit rate 0.4% among 270,000; calls by dose curve; further: actives are rising curves; nearly all actives have a fitted effect of over 50% in size
#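 S. cerevisiae expressing influenza A NS1, grown in glucose, washed, then diluted 1:100 into pH 6.0 -URA galactose medium with 23 nl compound. Growth recovery read as OD600; NS1-free strain serves as control.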
# Pf growth 96h – Primary qHTS for delayed death inhibitors of the malarial parasite plastid, 96 hour incubation | P. falciparum luciferase reporter growth, 96 h | Potency, µM (highest dose often 28.7 µM), usual class: inhibitors | hit rate 6.9% among 320,000 | AID 504834, 2011
#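 Erythrocytes infected with luciferase-expressing P. falciparum were dispensed at 2% hematocrit and 0.05% parasitemia (final), then incubated with compounds 96 hours at 37 C in 5% CO2. Luminescence after detection reagent addition reported growth.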
# Sm TGR block – qHTS Assay for the Inhibitors of Schistosoma Mansoni Peroxiredoxins | Schistosoma mansoni thioredoxin glutathione reductase (TGR), Q962Y6 | purified TGR, DTNB reduction, TNB absorbance 405 nm | Potency, µM (titrated, usually from 114 µM), hits mostly inhibitors | hit rate 3% among 360,000 | AID 485364, 2010; further: nearly all actives have a fitted effect of over 60% in size
#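 TGR 20 nM + NADPH 100 uM (dispensed conc.), cpd preinc 15 min RT; start with NADPH (500 uM addition) then DTNB (15 mM addition). Kinetic TNB absorbance, 405 nm filter. Four-parameter Hill fit across titration.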
# Shiga toxin inh – A qHTS for Small Molecule Inhibitors of Shiga Toxin. Vero cells, Shiga toxin protein synthesis inhibition reporter. inhibition, % at 38.7 µM. hit rate 9.2% among 290,000; in the data active means inhibition mostly above about 28%, no sharp cut-off; inactive means mostly below about 43%
# Pf growth 48h – Primary qHTS for delayed death inhibitors of the malarial parasite plastid, 48 hour incubation | Potency, µM (series often up to 28.7 µM), most hits filed as inhibitors | P. falciparum luciferase growth in erythrocytes, 48 h | hit rate 5.9% among 310,000
#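 Luminescence readout; reporter = integrated firefly luciferase in P. falciparum. RBC culture at 2% hematocrit, 0.1% parasitemia final, 37 C/5% CO2; decreased signal taken as growth inhibition.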
# Numbers stand for hits; 0 = inactive; ? = inconclusive; - = no result given; ! = a repeat was not active; [ ] = dose if it differs, or a comment. Most compounds without a hit are left out; they make up all but 21% or so of the library. Unless noted, the call rests on the fitted dose curve; in most records, active means well fitted curve in the direction sought with a large enough effect; inconclusive means small, poorly fitted or top-dose-only effect, or another doubt; inactive means no such curve, though single readings can be large; an effect the other way counts as inactive or inconclusive.
SMILES,Cycloheximide cs,NS1 function inh,Pf growth 96h,Sm TGR block,Shiga toxin inh,Pf growth 48h
CCOc1cccc(CN2CCCC(N3CCN(c4cccc(Cl)c4)CC3)C2)c1O (configuration not stated),0,0,3.7µM,0,0,?
CCn1c(SCC(=O)c2ccccc2)nc2ccccc2c1=O,0,0,0,0,0,0
Oc1ccc(CNc2ccc(F)cc2)c2cccnc12,0,0,?,?,0,?
CCO[C@H]1OC(C(=O)N2CCN(Cc3ccc4c(c3)OCO4)CC2)=C[C@@H](c2ccc(Br)cc2)[C@@H]1CCCO,0,0,5.2µM,0,0,10µM
CSc1ccc(-c2ccco2)nn1,25,-,0,10µM,127,0
Cc1ccc(-c2c[n+](CC(=O)c3ccc(Br)cc3)c3n2CCCCC3)cc1,0,-,0,0,0,5.22µM
CCCn1c(NCc2cc(OC)ccc2OC)nc2ccccc21,27,0,-,0,0,?
CC1CN(c2ncnc3c2oc2ccccc23)CC(C)O1 (configuration not stated),0,0,?,0,0,0
Nc1nonc1-n1nnc(C(=O)N/N=C/c2ccccc2F)c1CN1CCc2ccccc21,0,0,0,0,0,?
O=C(OCc1ccccc1Cl)c1ccc(-c2nnn(Cc3ccccc3Cl)n2)cc1,-,-,-,0,-,-
CCOC(=O)c1ccc(NC(=S)N2CCCC(C(=O)N3CCCC3)C2)cc1 (configuration not stated),0,0,?,0,0,0
O=C(CNC(=O)C1CCCCC1)Nc1ccc(F)c(Cl)c1,0,-,?,0,0,0
CCn1c(SCC(=O)N2CCN(c3ccccc3)CC2)nc2c([nH]c3ccccc32)c1=O,0,0,0,0,0,0
O=C(Nc1ccccc1Br)C1CCCN(S(=O)(=O)c2cccc3nsnc23)C1 (configuration not stated),-,-,-,0,-,-
Cn1c(=O)c(C(=O)Nc2ccccc2S(N)(=O)=O)c(O)c2ccccc21,13.0,0,0,0,0,0
C[C@H]1C2C=C[C@H]1[C@@H](C(=O)O)[C@@H]2c1c2ccc(=O)c(O)c-2oc2c(O)c(O)ccc12,-,0,-,-,-,-
Cc1cc(NCCOCCO)n2c(nc3ccccc32)c1C#N,0,0,1.85µM,0,0,?
O=C(CSc1nc(-c2ccc(Cl)cc2)nc2c1Cc1ccccc1O2)N1CCCCC1,-,-,-,0,-,-
C/C(=N\Nc1ccc(Cl)c(C(=O)O)c1)c1ccc(N2CCOCC2)cc1,118,0,0,?,156,0
COc1ccc(-c2nnc3c4ccccc4c(C)nn23)cc1S(=O)(=O)N1CCN(CCO)CC1,0,0,2.62µM,0,0,4.65µM
C=CC(=O)NCC1OCCc2ccccc21 (configuration not stated),0,0,0,0,0,0
CC(=O)C1=C(O)C(=O)N(C)C1c1ccccc1[N+](=O)[O-] (configuration not stated),17,0,0,0,0,0
CCC1=C(OC(=O)N(CC)CC)N2C(=O)OC(=NCCc3c[nH]c4ccccc34)[C@]2(Cc2ccccc2)[C@H]2C1=CC[C@H]1C(=O)N(CC)C(=O)[C@H]12,0,0,13µM,0,0,9.3µM
O=C(N/N=C/C=C/c1ccco1)c1ccncc1,0,0,0,28µM,0,0
CCOc1ccc([N+](=O)[O-])c(N)c1,0,0,0,0,0,0
SMILES,Cycloheximide cs,NS1 function inh,Pf growth 96h,Sm TGR block,Shiga toxin inh,Pf growth 48h
COc1cccc(CNCCSc2nnnn2C)c1OCc1ccccc1,-,-,-,0,-,-
CC(C)C(C(=O)NC(C)(C)C)N(CCN1CCOCC1)C(=O)CNS(=O)(=O)c1ccccc1 (configuration not stated),0,0,1.85µM,0,0,0
CCN(CC(=O)Nc1ccccc1C(F)(F)F)C(=O)c1ccc(=O)n(Cc2ccccc2)n1,0,0,?,0,0,?
O=C1c2ccccc2CN2C(=O)c3ccccc3CN12,0,0,3.7µM!,0,0,0
COc1cc(S(=O)(=O)N2CCOCC2)ccc1N,0,0,0,-,0,0
Nc1c(C(=O)NCCc2ccccc2)nnn1CC(=O)Nc1ccc(Cl)cc1,-,-,-,0,-,-
COc1ccc(CN(C)c2nc(-c3cccnc3)nc3ccccc23)cc1OC,0,0,0,0,0,0
O=C(N/N=C/c1cccc(OCc2ccccc2)c1)c1cccs1,30,0,?,0,75,?
CC1=CC2=NC(=O)/C(=C\c3cc(C)n(-c4ccccc4)c3C)C(=N)N2O1,0,0,?,0,0,?
O=C1NN(c2cccc(Br)c2)C(=O)/C1=C\c1ccccc1,0,0,0,50.1µM,0,0
CC1(C)CC(=O)C2=C(C1)N(CCN1CCOCC1)C1=C(C(=O)CC(C)(C)C1)C2c1ccc(Cl)cc1,0,0,?,0,0,5.2µM
COc1cccc(CNC(=O)CN2C(=O)CCSc3ccc(S(=O)(=O)N4CCCC4)cc32)c1,0,0,0,0,0,?
Cc1ncc([N+](=O)[O-])n1CC(=O)Nc1ccc2c(c1)OCO2,0,-,0,0,0,0
CCOC(=O)c1c(C(=O)OCC)c(C)n(Cc2cc(OC)c(OC)c(OC)c2)c1C,0,0,11.7µM,0,0,?
COc1ccc(N=C2SC(C(=O)N3CCN(c4ccc([N+](=O)[O-])cc4)CC3)CC(=O)N2C)cc1 (configuration not stated),0,0,0,-,0,15µM
COc1cccc(CSc2nnnn2-c2ccc(O)cc2)c1,0,-,?,0,0,9.3µM
CCOC(=O)c1cccc(S(=O)(=O)N(CCO)Cc2cc3cc(OC)ccc3[nH]c2=O)c1,0,0,0,0,0,0
O=C(CSc1nnnn1CCCO)Nc1ccc2c(c1)OCO2,0,-,0,0,0,0
COc1ccc(N(CC(=O)NCc2ccc(F)cc2)S(=O)(=O)c2c(C)noc2C)cc1,0,0,10.4µM,0,0,0
OCC1(Cc2ccccc2)CCCN(Cc2ccc(-c3ccco3)cc2)C1 (configuration not stated),0,0,?,35µM,0,?
NCCc1nnc(SCc2ccccc2)o1,0,0,-,0,0,0
COc1ccc(-c2[nH]ncc2-c2nc(C)cs2)c(O)c1,0,0,0,0,0,0
CCOC(=O)N1CCN(c2cc(NCCC(=O)O)c3c4c(onc24)-c2ccccc2C3=O)CC1,0,0,0,?,0,8.28µM
COCCCNC(=O)C1CCCN(S(=O)(=O)c2cccc3nsnc23)C1 (configuration not stated),0,0,0,0,0,0
COc1ccc(NC(=O)c2cccc(S(=O)(=O)N3CCN(c4ccccc4)CC3)c2)c(OC)c1,-,-,?,0,-,10µM
COc1ccc(-c2nc3ccccc3n2Cc2ccc(C)cc2)cc1,41.7,0,?,?,44.0,?
O=c1cc2[nH]c3ccccc3c(=O)n2nc1-c1ccccc1,24.9,0,-,0,0,0
COCc1ccc(O)c2ncccc12,26,0,?,0,0,-
COCCn1c(SCC(=O)NCc2ccccc2)nc2ccccc21,0,0,0,0,0,0

# Source: PubChem BioAssay
